# Source: PubChem (National Center for Advancing Translational Sciences (NCATS))
# Fluorescein autfl: qHTS Assay for Spectroscopic Profiling in Fluorescein Spectral Region | AID 593, 2007 | Compound autofluorescence, 480/540 nm, fluorescein-equivalent; active compounds read high | max fluorescein-equivalent concentration, M | 0.91% of 59,000 active; in the data active = max fluorescein-equivalent concentration above about 10 nM; inconclusive = between about 1.1 nM and that limit
#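 Tris 100 mM pH 8.0; 15 min RT; CCD read, ex 480/em 540 nm. Output: fluorescein-equivalent concentration per compound concentration, from six-point dye series on each plate.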
# Rhodamine autofl: qHTS Assay for Spectroscopic Profiling in Rhodamine Spectral Region; 0.05% of 59,000 active; Rhodamine-region fluorescence, 547/598 nm, Tris buffer; active compounds read high; AID 594, 2007; max dye-equivalent concentration, M; in the data active = max dye-equivalent concentration above about 11 nM; inconclusive = between about 1.1 nM and that limit
#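 Read-out is relative fluorescence at 547 nm excitation and 598 nm emission, expressed as dye-equivalent concentration using rhodamine standards on every plate. Each compound was profiled across a concentration series after 15 min in 100 mM Tris, pH 8.0.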
# A647 fluor: qHTS Assay for Spectroscopic Profiling in A647 Spectral Region; Compound fluorescence, A647 channel (570/671 nm), Tris buffer; max dye-equivalent concentration, M; 59,000 tested, under 10 active;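 also: values scaled relative to a standard on each plate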
#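 Buffer was dispensed, compounds and Alexa 647 standards were pin-transferred, and plates sat 15 min at room temperature. Intensity at 570/671 nm was then converted to dye-equivalent concentration using the plate's A647 standard curve.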
# Texas Red fluor: qHTS Assay for Spectroscopic Profiling in Texas Red Spectral Region. Compound fluorescence, Texas Red channel, 547/618 nm; active compounds read high. AID 587, 2007. 0.06% of 59,000 active. max dye-equivalent concentration, M; in the data active = max dye-equivalent concentration above about 10 nM; inconclusive = between about 1.1 nM and that limit
#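 qHTS profiling of intrinsic compound fluorescence; 100 mM Tris pH 8.0; 15 min RT; ex 547 / em 618 nm; response expressed as Texas Red dye-equivalent concentration from six-point plate standard.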
# A488 fluor: qHTS Assay for Spectroscopic Profiling in A488 Spectral Region; compound autofluorescence, A488 spectral region, dye equivalency; Compound Type: qHTS ECL - MLSMR; max dye equivalency, M; 0.1% of 59,000 active
#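 Compound autofluorescence was read in 100 mM Tris pH 8.0 after 15 min at room temperature, ex 480 nm/em 540 nm. Intensities were converted to A488 dye-equivalent concentration using an on-plate six-point A488 standard curve.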
# Resorufin autofl: qHTS Assay for Spectroscopic Profiling in Resorufin Spectral Region. Compound fluorescence, resorufin region 547/598 nm, buffer; active compounds read high. max dye-equivalent concentration, M. 0.04% of 59,000 active
#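 Compounds in 100 mM Tris buffer, pH 8.0, incubated 15 min at room temperature, then read with 547 nm excitation and 598 nm emission filters. Fluorescence was converted to dye-equivalent concentration using an on-plate six-point resorufin standard curve.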
# * marks the source's active call; other numbers are inactive results; i = inactive; ? = inconclusive; ! = not active in a repeat. An excerpt weighted towards active compounds, which were near 0.96% of everything screened. Unless noted, no rule for the calls is given here.
SMILES,Fluorescein autfl,Rhodamine autofl,A647 fluor,Texas Red fluor,A488 fluor,Resorufin autofl
N#CC(C#N)=Cc1cc(O)c(O)c(O)c1,4.43e-08M*,i,5.83e-08,i,?,i
CN1C[C@H](CO)C=C2c3cccc4[nH]cc(c34)C[C@H]21,1.49e-08M*,i,6.5e-09,i,i,i
CN1C[C@H](C(=O)N[C@@]2(C)O[C@@]3(O)[C@H]4CCCN4C(=O)[C@@H](Cc4ccccc4)N3C2=O)C=C2c3cccc4[nH]cc(c34)C[C@@H]21,1.8e-08M*,i,3.08e-08,i,i,i
N[C@@H](Cc1cc(Br)c(O)c(Br)c1)C(=O)O,i,i,1e-09,i,i,i
CN1C[C@H](CNC(=O)OCc2ccccc2)C[C@@H]2c3cccc4c3c(cn4C)C[C@H]21,4.72e-08M*,i,3.27e-08,i,?,i
C[C@@H](CO)NC(=O)[C@H]1C=C2c3cccc4[nH]cc(c34)C[C@H]2N(C)C1,?,i,1e-09,i,i,i
C[C@]1(C(=O)O)[C@@H]2CC[C@@H](O2)[C@@]1(C)C(=O)O,?,i,3.99e-08,i,i,i
N[C@@H](Cc1cc(O)c(O)cc1O)C(=O)O,i,i,5.5e-09,i,i,i
COc1ccc2c3c1O[C@@H]1C(=O)CC[C@@]4(O)[C@@H](C2)N(CC2CC2)CC[C@]314,i,i,1e-09,i,i,i
CC(C)OC(=O)c1c(N)n(Cc2ccco2)c2nc3ccccc3nc12,3.6e-08M*,i,3.53e-08,i,?,i
CC[C@H]1[C@@H]2C[C@@H]3[C@@H]4N(C)c5ccccc5[C@@]45C[C@@H]([C@H]2[C@@H]5O)N3[C@@H]1O,i,i,1e-09,i,i,i
CC1=C[C@@H]2c3cccc4[nH]cc(c34)C[C@H]2N(C)C1,5.89e-08M*,i,3.51e-08,i,?,i
Cc1c([C@@H](C)[C@H]2NC[C@H](C)C[C@@H]2O)ccc2c1C[C@@H]1[C@H]2CC=C2C[C@@H](O)CC[C@@]21C,?,i,1e-09,i,i,i
CC(C)[C@H]1C(=O)N2CCC[C@@H]2[C@]2(O)O[C@@](NC(=O)[C@H]3C=C4c5cccc6[nH]cc(c56)C[C@H]4N(C)C3)(C(C)C)C(=O)N12,2.69e-08M*,i,2.9e-09,i,i,i
CCN(CC)c1ncnc2c1ncn2[C@@H]1O[C@@H](COP(=O)(O)OP(=O)(O)C(Br)(Br)P(=O)(O)O)[C@H](O)[C@@H]1O,?,i,5.27e-08,i,i,i
COc1ccc2c3c([nH]c2c1)C(C)=NCC3,?,i,1e-09,i,i,i
CC(C)[C@]1(NC(=O)[C@H]2C=C3c4cccc5[nH]cc(c45)C[C@H]3N(C)C2)O[C@@]2(O)[C@H]3CCCN3C(=O)[C@H](Cc3ccccc3)N2C1=O,?,i,1e-09,i,i,i
Cn1c(=O)c2nncnc2n(C)c1=O,1.06e-08M*,i,6.9e-09,i,i,i
CCN(CC)C(=O)N[C@@H]1C=C2c3cccc4[nH]cc(c34)C[C@@H]2N(C)C1,1.3e-08M*!,i,1e-09,?,i,i
CN1C[C@@H](CNC(=O)OCc2ccccc2)C[C@H]2c3cccc4c3c(cn4C)C[C@@H]21,3.9e-08M*,i,1e-09,i,?,i
CC(C)[C@@]1(NC(=O)[C@@H]2C=C3c4cccc5[nH]cc(c45)C[C@@H]3N(C)C2)O[C@]2(O)[C@H]3CCCN3C(=O)[C@H](Cc3ccccc3)N2C1=O,2.89e-08M*,i,1.7e-09,i,?,i
CCC(=NC1CCN(Cc2ccccc2)CC1)c1c(O)[nH]c(=O)[nH]c1=O,i,i,1e-09,i,i,i
COc1cc2c(cc1OC)-c1c(O)c(OC)cc3c1[C@@H](C2)N(C)CC3,i,i,3.1e-09,i,i,i
Nc1ncnc2c1ncn2[C@@H]1O[C@@H](COP(=O)(O)CP(=O)(O)OP(=O)(O)O)[C@H](O)[C@@H]1O,?,i,4.14e-08,i,i,i
CN1C[C@@H](CS(=O)(=O)N(C)C)C[C@H]2c3cccc4c3c(cn4C)C[C@@H]21,1.86e-08M*,i,1e-09,?,i,i
SMILES,Fluorescein autfl,Rhodamine autofl,A647 fluor,Texas Red fluor,A488 fluor,Resorufin autofl
CC[C@H](CO)NC(=O)[C@H]1C=C2c3cccc4[nH]cc(c34)C[C@@H]2N(C)C1,2.1e-08M*,i,1.8e-09,i,i,i
N[C@H](Cc1ccc2oc3cc(=O)c4ccccc4c-3nc2c1)C(=O)O,8.49e-07M*,1.16e-08M*,1.08e-08,4.7e-08M*,3.89e-08M*,?
COCCOC(=O)c1c(N)n(Cc2ccco2)c2nc3ccccc3nc12,4.28e-08M*,i,1e-09,i,?,i
COCCOC(=O)c1c(N)n(Cc2ccc(OC)cc2)c2nc3ccccc3nc12,i,i,4.9e-09,?,i,i
CC[C@H](CO)NC(=O)[C@@H]1C=C2c3cccc4[nH]cc(c34)C[C@@H]2N(C)C1,2.72e-08M*,i,1.79e-08,i,i,i
CC1=C2[C@@H]3OC(=O)[C@H](C)[C@H]3CC[C@@]2(C)C=CC1=O,i,i,5.6e-09,?,i,i
O=c1cccc2n1C[C@@H]1C[C@H]2CN2CCCC[C@H]12,i,i,1e-09,i,i,i
